In PubChem BioAssay AID1487 (National Center for Advancing Translational Sciences (NCATS), 2009):
The whole screen tested about 200,000 compounds, of which about 25 (0.01%) were called active. Not shown: some 23% with an inconclusive outcome. The call rests on the fitted dose curve; in most records, active means well fitted inhibition curve with a large enough effect in the signal ratio, with a control signal flat (not every such curve was filed as active); inconclusive means small, poorly fitted or top-dose-only effect, or effect the other way, or a change in a side signal; inactive means flat fitted curve, though single readings scatter; the % refers to the signal ratio. For the sample, actives were picked, then their nearest neighbours and some compounds at random.

assay: qHTS Assay for Modulators of Lamin A Splicing; settings: HeLa LMNA splicing GFP/RFP minigene ratio, 48 h; series mostly up to 46 µM
Description: NCGC Assay Overview: Hutchinson-Gilford Progeria Syndrome (HGPS) is a pediatric premature aging disease caused by a spontaneous mutation in the lamin A/C (LMNA) gene. The mutation activates a cryptic splice site in the LMNA pre-mRNA which results in production of a pre-lamin A protein that cannot be processed properly. The mutant protein accumulates in the nucleus and negatively affects numerous cellular functions. Correction of the splicing defect in HGPS patient cells using a targeted oligonucleotide (exo11) leads to reversal of the cellular disease phenotypes. To identify small molecule modulators of aberrant LMNA splicing, a homogenous assay was constructed in HeLa cells that used a GFP containing minigene to report on correction of aberrant splicing in lamin A and a RFP (DsRed2) to report on cell viability, uniformity and nonspecific effects on the assay signal. This assay was adapted to laser-scanning microplate cytometry (Acumen, TTP Labtech) where miniaturization of the assay to a 1,536-well plate format was possible. References: Bowen, W. P.; Wylie, P. G. Application of Laser-Scanning Fluorescence Microplate Cytometry in High Content Screening. Assay Drug Dev Technol 2006;4:209-221. Scaffidi P, Misteli T. Reversal of the cellular phenotype in the premature aging disease Hutchinson-Gilford progeria syndrome. Nat.
NCGC Assay Protocol Summary: Reagents/Controls: Stable clones expressing DsRed2 and lamin A-EGFP were generated by Cell and Molecular Technologies in S3 HeLa cells. HeLa cells were prepared for the assay when they were 70-90% confluent. The cells were counted and resuspended in Opti-MEM I (no phenol red; Gibco), 2% FBS, 1% penicillin/ streptomycin (Gibco) at concentration of 120 cells/uL concentration. The suspension was passed through a Falcon basket filter with pore size 40um (Beckton Dickson). Control titrations: column […] 1536-well plate contained a sixteen point titration (1:2 dilutions) in duplicate of ancitabine (Sigma: A8598) beginning at 40 uM final concentration. Column 2 contained a sixteen point titration (1:2 dilutions) of cycloheximide beginning at 1.4 mM final concentration. Column 3 contained ancitabine at 40 uM and column 4 contained was the vehicle control (0.5% DMSO final concentration). Assay Steps: 5 uL of HeLa cells were plated in Aurora LoBase black clear bottom (cyclic-olefin polymer) 1536-well plates at a final density of 600 cells/well. Controls and library compounds were added with a 1536-well pin array using the Kalypsys pin-tool. The plates were then incubated for 48 hrs in a cell-culture incubator (37 °C; 5% CO2, 98% humidity). Following incubation the plates were read on the Acumen Explorer using the 488 nm laser. Data was collected on objects between 10 and 100 um in size. Cell objects were defined by a 15 um width x 10 um depth filter. The ratio of the total object intensity in PMT1 (500-530 nm emission; GFP) over PMT3 (575-640 nm emission; RFP) was calculated for analysis. Keywords: NIH Roadmap, MLSCN, MLI, MLSMR, qHTS, NCGC, lamin A, Progeria, RNA splicing.
On the % scale 0 is the no-effect control and ±100 the full control effect.

Ratio change, negative = inhibition, inactive:
COc1ccc(NC(=O)c2ccccc2CC[N+](=O)[O-])cc1
Cc1cccc(NC(=O)c2ccc3nc(C(C)C)oc3c2)c1C
Cc1cccc(NC(=O)N2CCC(CN3CCc4ccccc4C3)CC2)c1C
COc1cc(NS(=O)(=O)c2ccc3c(c2)OCC(C(=O)N2CCCC2)O3)cc(OC)c1 (stereo not drawn)
O=C(CCSCc1cccc(F)c1)NCc1ccccc1
O=C(CC1C(=O)NCCN1Cc1ccc(-c2ccccc2)cc1)NCc1ccncc1 (stereo not drawn)
O=C(CN(c1cccc(Cl)c1)S(=O)(=O)c1ccccc1)NN=C1CCCC1
COc1ccc(NS(=O)(=O)c2ccc(O)c(C(=O)OCC(=O)NC3CCCCC3)c2)cc1
CCOc1ccccc1/C=N/NC(=O)CNC(=O)COc1ccccc1
Cc1ccccc1-n1nc(SCC(=O)O)sc1=S
Cc1ccc(C(c2nnnn2C(C)(C)C)N2CCc3ccccc3C2)cc1 (stereo not drawn)
O=C(NC(=S)Nc1cccc(-c2ccc(CO)o2)c1)c1cccs1
CCOc1cc(C(=O)Nc2nnc3n2CCS3)cc(OCC)c1OCC
Cc1ccccc1OCCSc1nc2ccc(NC(=O)c3ccco3)cc2s1
COc1ccc(Br)cc1/C=N/Nc1ccc(Cl)c(C(=O)O)c1
C/C(Cn1nnc2ccccc21)=N\OC(=O)c1cc(F)c(F)cc1Cl
CC(C)(C)NC(=O)COC(=O)c1cc(Cl)ccc1[N+](=O)[O-]
CC12CN(NC(=O)c3ccc(Cl)cc3)C3(C#N)CC1CCC23C (stereo not drawn)
COC(=O)CCC(=O)N1CCCC(CO)(Cc2ccccc2)C1 (stereo not drawn)
Cc1nc([N+](=O)[O-])cn1CC(=O)Nc1ccc2c(c1)OCO2
CC(=O)c1cccc(-n2nnnc2SCC(=O)NNC(=O)C2CCCCC2)c1 7.45% [at 9.22 µM]
CC(C)C(=O)Nc1ccc2oc(=O)ccc2c1
Cc1c(CCOC(=O)c2cc([N+](=O)[O-])ccc2Cl)sc[n+]1CCCCS(=O)(=O)[O-]
Cc1c(-c2cccc(NC(=O)C(C)(C)C)c2)nc2ncccn12
Cc1cccc(N2CCN(C(=O)CCSCc3ccccc3F)CC2)c1C
CCOc1ccccc1N1CCN(C(=O)COc2ccc3c(C)cc(=O)oc3c2)CC1
Cc1ccc(S(=O)(=O)NC(=O)N2CCCN(Cc3ccc(F)cc3)CC2)cc1
Cc1cccc(C)c1NC(=S)N(Cc1cccnc1)Cc1ccccc1Cl 17.6% [at 9.22 µM]
